Source: PubChem BioAssay (National Center for Advancing Translational Sciences (NCATS))
HPGD inh = blocks human HPGD enzyme activity; purified HPGD, NADH fluorescence kinetic, PGE2 substrate; Potency, µM, for the others: top-dose activity change, negative = inhibition, actives largely listed as inhibitors; hit rate 4.3% among 150,000; note: potency is the fitted concentration of half-maximal effect
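NADH formation kinetics: reaction with 30 uM PGE2 and 1 mM NAD+ (final), 20 nM enzyme, Tris-HCl pH 8 with Tween 20, after 15 min compound preincubation at room temperature. Fluorescence change, last versus first of five reads.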
ALDH1A1 inh = ALDH1A1 (human) enzyme inhibition. P00352. hit rate 7.3% among 220,000. AID 1030. Purified ALDH1A1, NADH fluorescence, propionaldehyde substrate. Potency, µM (series often up to 75.3 µM), for inactives: at the top dose activity, negative = inhibition, hits mostly inhibitors;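 note: potency is the fitted concentration of half-maximal effect; plate controls were no enzyme wells and a reference inhibitor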
Target sequence (P00352 whole entry, looked up): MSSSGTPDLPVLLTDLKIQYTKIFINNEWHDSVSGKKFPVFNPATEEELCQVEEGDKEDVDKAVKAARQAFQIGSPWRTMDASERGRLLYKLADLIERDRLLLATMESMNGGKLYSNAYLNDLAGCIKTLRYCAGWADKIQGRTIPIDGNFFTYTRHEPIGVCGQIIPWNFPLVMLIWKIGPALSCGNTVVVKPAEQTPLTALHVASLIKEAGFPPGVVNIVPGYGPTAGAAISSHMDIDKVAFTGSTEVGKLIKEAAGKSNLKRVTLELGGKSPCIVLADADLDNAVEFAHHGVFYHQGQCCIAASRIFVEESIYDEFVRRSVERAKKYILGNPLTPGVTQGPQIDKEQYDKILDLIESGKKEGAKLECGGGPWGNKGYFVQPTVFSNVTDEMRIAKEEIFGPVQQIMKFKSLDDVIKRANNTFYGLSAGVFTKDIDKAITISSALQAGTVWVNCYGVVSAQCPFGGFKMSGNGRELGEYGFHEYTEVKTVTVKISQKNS
PNC assembly inh = blocks assembly of the perinucleolar compartment; PC3M PTB-GFP, PNC prevalence imaging, 16 h; hits give low values; activity change (PNC), negative = inhibition, % at 10 µM; hit rate 3.1% among 140,000;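 active = readout at or below -70, meaning at least 70% loss of cells showing the perinucleolar compartment, a nuclear body marking cancer cells; inconclusive = readout between -30 and a set limit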;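 note: plate controls were DMSO wells for no effect and camptothecin positive control wells for full effect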
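PC3M cells stably expressing PTB-GFP, 750–1000 cells/well, treated 16 h at 37 °C with compound (23 nl of library stock), in duplicate. After paraformaldehyde fixation and Hoechst stain, imaged at 20x; PNC prevalence scored by image analysis.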
* = called active by the depositor; ? = inconclusive; . = not tested or not shown; ! = not active in a repeat; [ ] = dose if it differs, or a comment. Only some compounds are listed: those with a hit (about 11% of all), similar ones and a draw of the others. Unless noted, calls come from the whole dose curve; as a rule, active = well fitted inhibition curve with a large enough effect (not every such curve was filed as active); inconclusive = small, poorly fitted or top-dose-only effect, or another doubt; inactive = no such curve, though single readings can be large or run the other way. Unless noted, % is set by controls: 0 for no effect and ±100 for the full control effect.

SMILES	HPGD inh	ALDH1A1 inh	PNC assembly inh
CCCCN1C(=O)/C(=C\c2ccco2)C(=O)N(CCc2ccccc2)C1=O	32µM*	3%	25
NS(=O)(=O)c1ccc(-c2ccc([As](=O)(O)O)cc2)cc1	-11%	4%[13.5 µM]	.
N#CC(C#N)=Cc1ccc(O)c(O)c1	32µM*	11µM*	.
CCc1ccccc1N1C(=O)/C(=C/c2ccc(N3CCN(C)CC3)o2)C(=O)NC1=S	-6%	?	4
CCOC(=O)C(NC(C)=O)C(OC(C)=O)c1cccc(N(CCCl)CCCl)c1 (configuration not stated)	0%	6%	-119*
CS(=O)(=O)N1CCC2(CC1)CN(Cc1ccncc1)C2	-6%	?	.
CC[C@H]1CN2CCc3cc(OC)c(OC)cc3[C@H]2C[C@@H]1C[C@@H]1NCCc2cc(OC)c(OC)cc21	-8%	6%	.
c1ccc(CC(NCc2ccco2)c2ccccc2)cc1 (configuration not stated)	.	-5%	.
C[N+]1([O-])[C@@H]2CC[C@H]1CC(OC(=O)[C@@H](CO)c1ccccc1)C2 (some centres not stated)	-7%	-1%[20.9 µM]	.
O=C(c1cc(Br)ccc1Cl)N1CCC2(CC1)OCCO2	-18%	2%	?
CC(=O)OC1CCC2(C)C3=C(CCC2C1(C)C)[C@@]1(C)CCC(C(C)CCC=C(C)C)[C@@]1(C)CC3 (some centres not stated)	-1%	4%	.
CC(O)C(C)OC(=O)[C@@H]1C[C@@H]2c3cccc4c3c(cn4C(C)C)C[C@H]2N(C)C1 (some centres not stated)	-16%	1.8µM*!	.
CCCCC(=O)N/N=C/c1c(O)n(Cc2ccco2)c(=O)[nH]c1=O	-30%	1%	18
C=C(C)[C@H]1[C@H]2OC(=O)[C@@H]1[C@]1(O)C[C@H]3O[C@]34C(=O)O[C@H]2[C@@]14C	-6%	8%[20.9 µM]	.
COc1ccc(C(=O)C23CN4CN(CN(C4)C2)C3)cc1	.	-4%	.
CCCCn1c(NC(=O)c2ccc(Br)o2)c(C(=O)OCC)c2nc3ccccc3nc21	?	?	7
NC(CCl)=N[C@H]1CN2CCC1CC2	-2%	?	.
COc1cc(C=C(C#N)C#N)cc(O)c1O	32µM*	32µM*	.
O=C(Cc1ccccc1)N1CCN(Cc2ccccn2)CC1	-6%	?	-84*
C[C@@H]1O[C@@H](O[C@H]2C[C@@H](O)[C@]3(CO)[C@@H]4C(CC[C@]3(O)C2)[C@@]2(O)CC[C@H](C3=CC(=O)OC3)[C@@]2(C)C[C@H]4O)[C@H](O)[C@H](O)[C@H]1O (some centres not stated)	9%	6%	.
O=C1N(c2ccc(Cl)cc2)C(c2cccnc2)N2CCCN12 (configuration not stated)	.	4%	.
Cc1[nH]n(-c2ccccc2)c(=O)c1C(c1ccc([N+](=O)[O-])cc1)c1c(C)[nH]n(-c2ccccc2)c1=O	28µM*	13µM*	-2
O=C(NC1(C(F)(F)F)Oc2ccc(Cl)cc2O1)N1CCC2(CC1)OCCO2 (configuration not stated)	-11%	?	9
CC1=CC(=O)OC2CC3OC4C[C@@H](C)C5OC6CC7O[C@]8(C)C/C=C\C9OC%10CC%11OC(CC(C)CO)CC(O)[C@]%11(C)OC%10CC9OC8C[C@]7(C)O[C@]6(C)CCC5OC4C[C@]3(C)OC12 (some centres not stated)	.	2.8µM*	.
C[C@@]12CC[C@H]3[C@H](CCC4=CC(=O)CC[C@H]43)[C@H]1CC[C@H]2OC1(O)C(=O)c2ccccc2C1=O	-1%	0.32µM*	.
SMILES	HPGD inh	ALDH1A1 inh	PNC assembly inh
CN1C[C@@H](CS(=O)(=O)N(C)C)C[C@@H]2c3cccc4c3c(cn4C)C[C@H]21	-7%	-4%	.
N#CSCC(=O)N1c2ccccc2CCc2ccccc21	18µM*	0.79µM*	?
NCCCP(=O)(O)CC1CCCCC1	-3%	7%	.
O=P(Nc1cccnc1)(Oc1ccccc1)Oc1ccccc1	-11%	-17%	?
C/C=C(\C)C(=O)OC1CC(OC(C)=O)[C@@]2(C(=O)OC)COC3C2[C@@]12CO[C@](O)(C(=O)OC)C2[C@](C)(C12OC1(C)C1CC2OC2OC=C[C@]21O)C3O (some centres not stated)	-3%	1%	.
CN(C)C1C(=O)C(C(N)=O)=C(O)[C@@]2(O)C(=O)C3=C(O)c4c(O)cccc4[C@@](C)(O)C3[C@H](O)C12 (some centres not stated)	?	7.1µM*	.
O=C1CC[C@]2(O)C3Cc4ccc(O)c5c4C2(CCN3CC2CC2)C1O5 (some centres not stated)	-4%	5%	.
CNC(C)Cc1ccccc1OC (configuration not stated)	-9%	-4%	.
C[C@@H](Cc1ccccc1)NCCC(c1ccccc1)c1ccccc1	0%	-15%[20.9 µM]	.
c1ccc2c([C@@H]3CCN(CCN4CCOCC4)C3)c[nH]c2c1	-2%	-2%[13.5 µM]	.
COc1cc2c(cc1OC)-c1c(OC)c(OC)cc3c1[C@H](C2)[N+](C)(C)CC3	-24%	?	72
